Measurements: PubChem BioAssay (NCI)
Compounds without any hit were thinned out: in the full panel of roughly 83,000, 20% have a hit.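 The test compound was applied at a single concentration to cells in 96-well plates for 48 hours, and percent growth was recorded.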 Calls of active or inactive are those of the source. Rule for the calls: active = growth percent below 10; inactive = the rest.

system: HL-60(TB) leukemia; experiment: NCI-60 one-dose screen, 48 h (100 = growth as untreated, 0 = no growth, -100 = all killed); settings: 10 µM unless noted

Row | Compound | growth
1 | Cc1ccc(/C=C(\C#N)C(=O)Nc2ncc(Cc3cc(Cl)ccc3Cl)s2)o1 | 22.5% (inactive)
2 | OC(c1cc2c(Cl)cc(Cl)cc2c2cc(C(F)(F)F)ccc12)C1CCCCN1 (stereo not drawn) | -39.1% (active)
3 | CCOC(=O)C1=C(c2ccccc2)N=C2N(c3ccccc3)N=C(C(C)=O)N2C1c1ccc(Br)cc1 (stereo not drawn) | 96.2% (inactive)
4 | COc1ccc(C2CC(c3cccc(Nc4ccncc4)c3)=NN2c2ccccc2)cc1 (stereo not drawn) | -32.8% (active)
5 | O=C(O)COc1ccc(-c2cssc2=S)cc1 | 101% (inactive)
6 | CNC(=O)c1cc(Oc2ccc(NC(=O)Nc3cc(C(C)(C)C)nn3-c3ccc4ncccc4c3)c(F)c2)ccn1 | -43.2% (active)
7 | Cc1cccc2c3c(sc12)C(c1ccc(Cl)cc1)C(C#N)=C(N)O3 (stereo not drawn) | -21% (active)
8 | CCOC(=O)c1c(C)cc(=O)oc1C | 105% (inactive)
9 | CC(C)(C)n1cc(-c2ccnc(NCCNS(=O)(=O)c3ccc(Br)cc3)c2)c(-c2cccc(O)c2)n1 | -8.19% (active)
10 | CC(C)(C)c1ccc(S(=O)(=O)Oc2ccc(-c3sc4cc(OS(=O)(=O)c5ccc(C(C)(C)C)cc5)ccc4c3C(=O)c3ccc(OCCN4CCCCC4)cc3)cc2)cc1 | 95.3% (inactive)
11 | CC(C)OC(=O)c1ccc2n1CCCc1cnc(Nc3ccccc3)nc1-2 | 79.1% (inactive)
12 | COc1cccc(-c2nc3sccn3c2-c2ccnc(NCCNS(=O)(=O)c3c(Cl)cccc3Cl)c2)c1 | 25.9% (inactive)
13 | COc1ccc(/C=C/c2c(C(=O)/C=C/c3ccc(Cl)cc3)c(C)nc3ccccc23)cc1 | 10% (inactive)
